# The panel holds about 83,000 compounds, 20% with a hit somewhere; the sample as a whole holds those more often.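 In brief: 96-well plates, 48 h treatment, single concentration, percent growth endpoint.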 Active and inactive are the calls of the source. How the source made its calls: active means growth percent below 10; inactive means the rest.
# Tested on: HS 578T breast
# Assay: NCI-60 one-dose screen, 48 h (100 = growth as untreated, 0 = no growth, -100 = all killed)
# Details: 1 µM
row,Compound,growth
1,CC/C(=C(\c1ccc(O)cc1)c1ccc(OCCN(C)C(=O)COCCNC(=O)Cc2ccc3c(c2)CN([C@@H]2CCC(=O)NC2=O)C3=O)cc1)c1ccccc1,48.7% (inactive)
2,CC/C(=C(\c1ccc(O)cc1)c1ccc(OCCN(C)C(=O)CCOCCNC(=O)c2ccc3c(c2)CN([C@@H]2CCC(=O)NC2=O)C3=O)cc1)c1ccccc1,75.9% (inactive)
3,CC/C(=C(/c1ccc(O)cc1)c1ccc(OCCN(C)C(=O)CCOCCNC(=O)Cc2ccc3c(c2)CN([C@@H]2CCC(=O)NC2=O)C3=O)cc1)c1ccccc1,61.4% (inactive)
4,CC/C(=C(/c1ccc(O)cc1)c1ccc(OCCN(C)C(=O)COCCOCCNC(=O)c2ccc3c(c2)CN([C@@H]2CCC(=O)NC2=O)C3=O)cc1)c1ccccc1,70.9% (inactive)
5,CC/C(=C(\c1ccc(O)cc1)c1ccc(OCCNC)cc1)c1ccccc1,94.8% (inactive)
6,CC/C(=C(/c1ccc(O)cc1)c1ccc(OCCN(C)C(=O)COCCOCCNC(=O)Cc2ccc3c(c2)CN([C@@H]2CCC(=O)NC2=O)C3=O)cc1)c1ccccc1,64.8% (inactive)

# Same assay, conditions: 10 µM
row,Compound,growth
1,CC/C(=C(\c1ccc(O)cc1)c1ccc(OCCN(C)C(=O)COCCNC(=O)Cc2ccc3c(c2)CN([C@@H]2CCC(=O)NC2=O)C3=O)cc1)c1ccccc1,7.64% (active)
2,CC/C(=C(\c1ccc(O)cc1)c1ccc(OCCN(C)C(=O)CCOCCNC(=O)c2ccc3c(c2)CN([C@@H]2CCC(=O)NC2=O)C3=O)cc1)c1ccccc1,69.3% (inactive)
3,CC/C(=C(/c1ccc(O)cc1)c1ccc(OCCN(C)C(=O)CCOCCNC(=O)Cc2ccc3c(c2)CN([C@@H]2CCC(=O)NC2=O)C3=O)cc1)c1ccccc1,30.4% (inactive)
4,CC/C(=C(/c1ccc(O)cc1)c1ccc(OCCN(C)C(=O)COCCOCCNC(=O)c2ccc3c(c2)CN([C@@H]2CCC(=O)NC2=O)C3=O)cc1)c1ccccc1,53.9% (inactive)
5,CC/C(=C(\c1ccc(O)cc1)c1ccc(OCCNC)cc1)c1ccccc1,80.5% (inactive)
6,CC/C(=C(/c1ccc(O)cc1)c1ccc(OCCN(C)C(=O)COCCOCCNC(=O)Cc2ccc3c(c2)CN([C@@H]2CCC(=O)NC2=O)C3=O)cc1)c1ccccc1,19.1% (inactive)

# Reference: PubChem BioAssay (NCI)
